Source: PubChem (several laboratories)
KLK7 zymogen act: activates the human kallikrein-7 zymogen; P49862; AID 652039; 370,000 compounds, 0.9% hits; activation, % at 7 µM; purified proKLK7, EDANS-DABCYL substrate fluorescence; 100% is mature enzyme control, 0% vehicle;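 active = activation above the mean of all tested compounds plus 3 SD, computed per campaign excluding outliers beyond control limits, cut at about 13% in these data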
Target sequence (P49862 whole entry, looked up): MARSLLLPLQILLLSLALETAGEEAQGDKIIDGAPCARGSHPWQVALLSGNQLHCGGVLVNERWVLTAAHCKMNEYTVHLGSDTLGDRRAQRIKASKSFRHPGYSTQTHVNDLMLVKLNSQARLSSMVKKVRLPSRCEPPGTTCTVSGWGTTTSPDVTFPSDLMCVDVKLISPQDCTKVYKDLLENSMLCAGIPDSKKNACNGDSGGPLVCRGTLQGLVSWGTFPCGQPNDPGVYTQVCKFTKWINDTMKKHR
NR1D1 modulator: modulators of human Rev-erb alpha DNA binding; activity, % at 10 µM; Rev-erbα–FITC-DNA binding, fluorescence polarization, 90 min; P20393; 370,000 compounds, 0.79% hits; AID 1259318;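 active = activity above about 14%, limit read from the data; passing the limit was not always enough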;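 also: 0% = DMSO wells with 35 nM protein and 100% = DMSO wells with 750 nM protein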
PP1 counter: counter-screen for PP5 inhibitors: inhibitors of human PP1-alpha; P62136; purified PP1alpha, OMFP fluorescence; inhibition, % at 6.7 µM; 320,000 compounds, 0.9% hits;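 active = inhibition above the mean inhibition of all tested compounds plus 3 SD, computed separately for each screening campaign, cut at about 15% in these data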
Target sequence (P62136 whole entry, looked up): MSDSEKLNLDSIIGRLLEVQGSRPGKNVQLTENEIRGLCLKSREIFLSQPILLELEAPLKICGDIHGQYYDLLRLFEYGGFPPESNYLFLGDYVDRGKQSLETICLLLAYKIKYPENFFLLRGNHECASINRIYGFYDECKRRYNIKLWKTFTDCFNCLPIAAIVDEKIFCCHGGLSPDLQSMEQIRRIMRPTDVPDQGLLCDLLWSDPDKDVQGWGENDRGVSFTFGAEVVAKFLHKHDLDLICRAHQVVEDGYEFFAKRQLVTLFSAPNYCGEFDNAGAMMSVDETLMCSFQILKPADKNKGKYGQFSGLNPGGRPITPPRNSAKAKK
JMJD2C inh: inhibitors of human GASC-1 (JMJD2C) demethylase; Q9H3R0; GST-JMJD2C(1-420) H3K9me3 demethylation, DELFIA europium; inhibition, % at 2.35 µM; 330,000 compounds, 0.069% hits;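 active = more than half of a compound's replicate wells show inhibition beyond 50%, single wells judged on their own value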;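 also: signal counts dimethyl H3K9 product captured on neutravidin plate; 0% = median of DMSO wells and 100% = 0.3 times that DMSO median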
PP5 primary: blocks human protein phosphatase 5 activity | P53041 | purified PP5c, OMFP substrate fluorescence | inhibition, % at 6.7 µM | 320,000 compounds, 0.18% hits | AID 1987;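 active = inhibition above the campaign's mean inhibition across all tested compounds plus 3 SD, cut at about 9.5% in these data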;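 also: 0% = DMSO only and 100% = 100 µM cantharidin control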
PG9 binder: binds the HIV-1 gp120 antibody PG9; AID 624416; inhibition, % at 6.7 µM; TR-FRET gp120-PG9 antibody binding; 360,000 compounds, 0.43% hits; in the data active = inhibition above about 8.5%
PP1 inh confirm: confirmation of human PP1 phosphatase inhibitors; shares compounds with PP1 counter; purified PP1alpha, OMFP substrate fluorescence; inhibition, % at 6.7 µM; 1,900 compounds, 52% hits; AID 2358;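 active = mean PP1 inhibition above a set limit taken from the earlier primary screen, cut at about 15% in these data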
PP5 inh counter: counter-screen for PP1 inhibitors: human PP5 phosphatase inhibition | 1,900 compounds, 4% hits | purified PP5c, OMFP fluorescence | inhibition, % at 6.7 µM | shares compounds with PP1 counter;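 active = mean PP5 inhibition over triplicate wells above about 9.5% taken from the earlier PP1 screen, limit read from the data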
An asterisk follows results filed as active; . = no result shown; ! = repeats disagree. A selection: hits, their analogues and other compounds. The true share with any hit is near 2.8%.

SMILES	KLK7 zymogen act	NR1D1 modulator	PP1 counter	JMJD2C inh	PP5 primary	PG9 binder	PP1 inh confirm	PP5 inh counter
O=C(O)c1ccc(-c2sc(Nc3ccccc3)n[n+]2-c2ccccc2)cc1	1	0	3	-5	2	-1	.	.
Nc1nc(-c2ccccn2)nc(N)c1Cc1c(F)cccc1Cl	0	1	27*	-9	1	-2	47*	-2
Cc1ccc2oc3c(SCc4nc5ccccc5[nH]4)nc(C)nc3c2c1	-2	-4	.	.	.	-3	.	.
COc1ccc(C(=O)Nc2cc(Cl)c(Br)cc2C(=O)O)cc1	.	0	.	.	.	.	.	.
CNc1ccc(/C=C(\CCC(=O)O)c2nc3ccccc3s2)cc1[N+](=O)[O-]	0	2	32*	-8	1	-4	24*	-5
Cc1ccc(-c2nn(-c3ccccc3)cc2C2CC(c3cccs3)=NN2C(=O)CCC(=O)O)cc1 (stereo not drawn)	1	-3	19*	8	3	2	10	-1
COC(=O)[C@]12C[C@H](CC(=O)NCc3ccc(C)o3)C(=O)N(Cc3ccccc3)C1=C[C@H](C(C)C)O[C@@H]2C1CC1	0	1	.	.	.	0	.	.
NC(=O)/C(=N\OC(=O)c1ccco1)c1nc(-c2ccc(Br)cc2)cs1	1	2	27*	4	5	3	6	-2
CCCCc1ccc(Nc2nc(CCC)cc(=O)[nH]2)cc1	-1	-3	18*	-10	8	0	7	4
S=c1[nH]nc(-c2cc(-c3ccccc3)n[nH]2)n1/N=C/C=C/c1ccccc1	1	-2	23*	2	5	1	17*	0
O=C(CN1CCCN(Cc2ccc(F)cc2Cl)C1=O)NC1CCCCCC1	0	0	43*	2	0	-1	-5	-5
CC(=O)Nc1ccc(NC(=O)COC(=O)c2ccccc2SCC(=O)N2CCCC2)cc1	-1	-5	58*	2	-1	1	-1	-6
CCN(CC)C(=O)CC[C@H]1CC[C@]2(CCCN(Cc3ccc(Br)cc3)C2)O1	-1	4	.	.	.	.	.	.
CCc1ccccc1N(C)S(=O)(=O)c1ccc2[nH]cc(C(=O)O)c(=O)c2c1	-3	0	24*	0	2	2	18*	-6
CCCCC(=O)NC(c1ccc(Cl)cc1)c1ccc2cccnc2c1O (stereo not drawn)	0	5	32*	-2	4	-2	21*	-5
Cc1cc2cc(CNC(=O)c3cc4ccccc4o3)ccc2n1C	.	.	22*	.	5	.	9	-2
NC(=O)CC(NC(=O)Cc1ccc(Br)cc1)c1ccc(NCCc2ccc(F)cc2)c([N+](=O)[O-])c1 (stereo not drawn)	0	-3	18*	3	1	0	25*	-2
CC(=O)Nc1ccc(S(=O)(=O)NCC2CCN(C(=O)C(=O)c3cc4ccccc4o3)CC2)cc1	0	-6	.	.	.	-1	.	.
COc1cccc(C2c3c(-c4cc(Cl)c(C)cc4O)n[nH]c3C(=O)N2Cc2cccnc2)c1 (stereo not drawn)	0	-3	19*	5	8	-1	12	-1
Cc1ccc(NC(=O)NC(=O)COc2ccc(Cl)cc2Cl)c(C)c1	0	2	-1	-3	3	0	.	.
CC(C)(C)C1CCc2c(sc(NC(=O)C3CC=CCC3C(=O)O)c2C#N)C1 (stereo not drawn)	0	-11	11	1	4	-3	.	.
Cc1ccc(S(=O)(=O)N(CC(=O)N=Nc2c(O)[nH]c3ccccc23)c2ccc(C)c(C)c2)cc1	0	5	19*	-3	4	-3	19*	1
COC(=O)c1cc2sccc2n1CC(=O)N(C)c1ccccc1	0	0	43*	3	4	0	2	0
COc1cccc(CNC(=O)CN2CCCc3ccccc32)c1	0	1	.	.	.	.	.	.
CCCCc1c(-c2ccccc2OC)ncn1Cc1ccccc1F	1	1	.	.	.	-1	.	.
SMILES	KLK7 zymogen act	NR1D1 modulator	PP1 counter	JMJD2C inh	PP5 primary	PG9 binder	PP1 inh confirm	PP5 inh counter
O=C1N2Cc3ccccc3C2CS(=O)(=O)N1C1CCCC1 (stereo not drawn)	0	-5	.	.	.	.	.	.
Cc1cccc(CN2[C@@H](C)[C@H](c3ccccc3)Oc3cc(Br)ccc3S2(=O)=O)c1	0	10	.	.	.	0	.	.
CCC(C)Sc1cc(-c2nc3ccc(C)cn3c2NCc2ccccc2)ccc1OC (stereo not drawn)	-145	-1	18*	15	5	1	5	2
O=C(C(=O)N1CCN(C(=O)c2ccccc2C(F)(F)F)CC1)c1cccc(C(F)(F)F)c1	0	6	.	.	.	0	.	.
COc1ccccc1C(=O)NC(=O)COC(=O)CNC(=O)c1ccc(Cl)c([N+](=O)[O-])c1	0	-1	27*	-5	0	1	-3	-3
Cc1ccc(-c2cc(C#N)c3n(c2=O)CCC3)cc1	1	0	.	.	.	.	.	.
O=[N+]([O-])c1ccccc1Oc1cnc2ccccc2n1	0	2	4	5	-1	-1	.	.
O=C(c1ccc2nc(-c3ccco3)c(-c3ccco3)nc2c1)N1CCN(c2ncccn2)CC1	-3	-31	33*	2	2	-1	8	6
CN(C)S(=O)(=O)c1ccc2nc(COCc3nc4ccc(S(=O)(=O)N(C)C)cc4[nH]3)[nH]c2c1	.	-1	.	.	.	.	.	.
Oc1c(C(Nc2nc3ccccc3s2)c2ccco2)ccc2cccnc12 (stereo not drawn)	-1	-1	29*	7	3	0	19*	-5
c1cc2c3c(cccc3c1)NC1(CCCCC1)N2	0	-16	26*	0	1	-3	10	18*
Cc1nccn1-c1ccc(NC(=O)[C@@H](Cc2ccccc2)NC(=O)[C@H]2O[C@@H](n3ccc(=O)[nH]c3=O)[C@H](O)[C@@H]2O)cc1	0	-2	.	.	.	-1	.	.
O=C(Nc1cccc(NC(=O)c2ccc(Br)o2)n1)c1ccc(Br)o1	-1	-12	35*	3	5	0	31*	-4
CCC(=O)Nc1ccc2c(c1)C(=O)N(C)[C@@H]1CC[C@@H](CC(=O)NCc3ccc(OC)cc3)O[C@H]1CO2	0	-3	.	.	.	.	.	.
COc1ccc(C(=O)Nc2cccc(/C=C(\CCC(=O)O)c3nc4ccccc4s3)c2)cc1	-2	-3	23*	2	1	-1	11	-2
Nc1ccc2nc(-c3cccc(-c4nc5ccc(N)cc5[nH]4)c3)[nH]c2c1	0	-2	42*	3	3	-13	-2	4
Cc1cc(N)ccc1-n1nc2ccccc2n1	-1	-1	-4	-117	-1	2	.	.
Cc1[nH]c2ccccc2c1CC(=O)Nc1ccc(Oc2cccnc2)cc1	0	-1	.	.	.	0	.	.
Cn1ccc2cc3c(cc21)CCN3C(=O)Nc1cccnc1	-3	-31	35*	.	1	-7	0	-1
